Results filed as inconclusive are left out. The source holds several records for some structures; these can differ, active in one and inactive in another. Calls of active or inactive are those of the source. The calls were made as follows: active = hit-call score of the fitted dose curve at least 0.9, where 1 is the maximum; inconclusive = response in the unintended direction; inactive = score below 0.9.

This assay can be described thus: TOX21_p53_BLA_p5_viability: Viability Assessment in the Tox21 HCT-116 p53 Agonism Beta-lactamase Assay, Phase 5 (AID 2283600). An excerpt:
TOX21_p53_BLA_p5 is a cell-based, single-readout assay that uses HCT116, a human intestinal cell line, […] in a 1536-well plate.TOX21_p53_BLA_p5_viability is an assay readout measuring cellular ATP content and detected with CellTiter-Glo Luciferase-coupled ATP quantitation.TOX21_p53_BLA_p5_viability used a type of viability reporter where loss-of-signal activity can be used to understand changes in the cell viability. Furthermore, this assay endpoint can be referred to as a secondary readout, because this assay has produced multiple assay endpoints where this one serves a viability function. To generalize the intended target to other relatable targets, this assay endpoint is annotated to the cell cycle intended target family, where the subfamily is cytotoxicity.
Thawing Method: Place 14 mL of pre-warmed thaw medium into a 15 mL of conical tub. Remove the vial of cells to be thawed from liquid nitrogen and thaw rapidly by placing at 37C in a water bath with gentle agitation for 1-2 minutes. Decontaminate the vial by wiping with 70% ethanol before opening in a biological safety cabinet. Transfer the vial contents drop-wise into 14 mL of thaw medium in a sterile 15-mL conical tub. Centrifuge cells at 900 rpm for 4 minutes and resuspend in thaw medium. Transfer contents to the T75 tissue culture flask containing Thaw Medium and place flask in a humidified 37C/5% CO2 incubator. Switch to growth medium at first passage.Propagation Method: Aspirate medium, rinse once in DPBS, add 0.25% Trypsin/EDTA and swirl to coat the cell evenly. Add an equal volume of Growth Medium to inactivate Trypsin after 2-3 minutes incubation at 37C. Centrifuge cells at 900 rpm for 4 minutes and resuspend in growth medium. Cell should be passage or fed at least twice a week.Assay Protocol: Harvest cells from culture in growth medium and resuspend in assay medium. 2.2 Dispense 4000 cells/5 uL/well into 1536-well black/clear bottom plates using a Multidrop dispenser. After the cells were incubated at 37C for 5 hours, 23 nL of compounds dissolved in DMSO were transferred to the assay plate by a PinTool resulting in a 217-fold dilution. Incubate the plates for 16 hours at 37C, 5% CO2. Add 1 uL of 6X LiveBLAzer FRET B/G (CCF4-AM) Substrate Mixture to each well using a BioRAPTR dispenser and incubate the plates at room temperature for 2 hours. Measure fluorescence intensity at 460 and 530 nm emission and 405 nm excitation by an Envision detector. Data is expressed as the ratio of 460nm/530nm emissions. Add 4 uL of Cell-titer Glo to each well using BioRAPTR and incubate the plates at room temperature for […]. For cell viability readout that measures cytotoxicity, 4 ul/well of CellTiter-Glo reagent was added into the assay plates using a Flying Reagent Dispenser. After 30 min incubation at room temperature, the luminescence intensity in the plates was measured using a ViewLux plate reader.
For `CCN(CC)C(=O)N(CC)CC`, the molecule was classed as inactive.

`C1=CC2C3C=CC(C3)C2C1` (stereo not given): the call was inactive.

`COC(C)(C)CCCC(C)CC=O` (stereo not given): the molecule was classed as inactive.

As to `C[C@@H]1CCN(C(=O)[C@H](CCCN=C(N)N)NS(=O)(=O)c2cccc3c2NC[C@H](C)C3)[C@@H](C(=O)O)C1`, the outcome was inactive.

In the case of `CC(=O)NCCO`, the outcome was inactive.

Take `O=c1[nH]c(=O)c2cn[nH]c2[nH]1`: the molecule was classed as inactive.

For the molecule `C=C[Si]1(C)O[Si](C)(C=C)O[Si](C)(C=C)O[Si](C)(C=C)O1` (stereo not given), the outcome was inactive.

On to `C=C(C)C(=O)OCCOC1CC2CC1C1C=CCC21` (stereo not given), for which the result was inactive.

Turning to `c1ccc2cc(Nc3ccc(Nc4ccc5ccccc5c4)cc3)ccc2c1`, the outcome was inactive.

As for `CC1=NN(c2ccc(S(=O)(=O)O)cc2)C(=O)C1`, the outcome was inactive.

`CCCSc1ccc2nc(NC(=O)OC)[nH]c2c1`: the result was inactive.

For `CCCCC(CC)C(=O)OC(C)C` (stereo not given), the outcome was inactive.

For `CN1CCOCC1`, the result was inactive.

Turning to `CC(C)C[C@H](NC(=O)OCC1c2ccccc2-c2ccccc21)C(=O)O`, the call was inactive.

`CC1(C)C2=CCCC(C)(C)[C@]23CC[C@H]1C3`: the molecule was classed as inactive.

Take `OCCOCCN1CCN(C2=Nc3ccccc3Sc3ccccc32)CC1`: the molecule was called inactive.

Regarding `CCc1ncc(C)[nH]1`, the call was inactive.

In the case of `CCCC[P+](CCCC)(CCCC)CCCC`, the AC50 (usually the concentration at which the activity in the assay is half-maximal) was 14.5 µM (active) and the result was inactive.

On to `O=C(CC(=O)c1ccccc1)c1ccccc1`, for which the result was inactive.

Regarding `c1ccc(CCc2ccccc2)cc1`, the outcome was inactive.

On to `CCCOCCO`, for which the molecule was classed as inactive.

As to `CCCCCCCCc1ccc(S(=O)(=O)O)cc1`, the call was inactive.

On to `CC(C)(C)CC(C)(C)c1ccc(OCCOCC[N+](C)(C)Cc2ccccc2)cc1`, for which the molecule was classed as inactive and the AC50 was 73.6 µM (active).

Take `C=CC(=O)OCCCC`: the outcome was inactive.

In the case of `CC(=O)O[C@H]1C[C@@H]2CC[C@@]1(C)C2(C)C`, the call was inactive.

Regarding `CCCCCCCCCCCCCC(=O)OCC(O)CO` (stereo not given), the result was inactive.

For the molecule `Cc1c(C2(c3cc(Br)c(O)c(Br)c3C)OS(=O)(=O)c3ccccc32)cc(Br)c(O)c1Br`, the call was inactive.

On to `CC(Oc1cc(Cl)ccc1Cl)C(=O)O` (stereo not given), for which the molecule was classed as inactive.

In the case of `CCOC(=O)C1OC1c1ccccc1` (stereo not given), the molecule was classed as inactive.

For `CC(C)C(OC(=O)c1ccccc1)C(C)(C)COC(=O)c1ccccc1` (stereo not given), the call was inactive.

Turning to `Oc1c(Cl)cc(Cl)c(Cl)c1Cc1c(O)c(Cl)cc(Cl)c1Cl`, the molecule was classed as inactive.

With `O=C1c2ccccc2C(=O)c2c(O)ccc(O)c21`, the result was inactive.

With `OCC#CCO`, the outcome was inactive.

`Cc1[nH]c(=O)c(C#N)cc1-c1ccncc1`: the outcome was inactive.

Consider `CSCCC=O`, for which the call was inactive.

Turning to `CC1(C)O[C@@H]2[C@@H](CO[C@@]3(COS(N)(=O)=O)OC(C)(C)O[C@@H]23)O1`, the molecule was classed as inactive.

Take `CC(=O)Nc1ccc(C(=O)CCl)cc1`: the result was inactive.

Take `OCc1cccc(Oc2ccccc2)c1`: the call was inactive.

These data come from PubChem BioAssay (EPA / NIEHS).
